PubChem BioAssay (NCATS)
Where “and” joins values, the source holds several entries; their conditions need not be identical. Identical values can stand only once. Results filed as inconclusive are left out. Calls of active or inactive are those of the source. Calls come from the whole dose curve; as a rule, active = well fitted inhibition curve with a large enough effect; inconclusive = small, poorly fitted or top-dose-only effect; inactive = flat fitted curve, though single readings scatter.

The molecules below were run on KB-3-1 (assay: Cytotoxic Profiling of Annotated Libraries Using Quantitative High-Throughput Screening (AID 1296008; note: nearly all actives have a fitted effect of over 60% in size)). Conditions: Five cell lines viability, CellTiter-Glo ATP luminescence, 48-72 h; max response: hits give low values.
Method in brief: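 Cytotoxicity was measured as CellTiter-Glo ATP luminescence, read after 10 min at room temperature. Compound treatment of the cells lasted 48 or 72 hr at 37 degrees Celsius in a qHTS format.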
% is set by controls: 0 for no effect and ±100 for the full control effect; potency is the fitted concentration of half-maximal effect.

Compound	max response	Potency
O=C1C=C2C=C[C@@H]3C[C@@]2(O1)[C@H]1CCCCN31	-12.4% (inactive)	–
O=C(C[C@@H]1NCCC[C@H]1O)Cn1cnc2cc(Br)c(Cl)cc2c1=O	-0.356% (inactive)	–
CC1(C)[C@H](C=C(Cl)Cl)[C@H]1C(=O)OCc1c(F)c(F)cc(F)c1F	-0.195% (inactive)	–
CC(=O)O[C@H]1C[C@H](O[C@H]2[C@@H](O)C[C@H](O[C@H]3[C@@H](O)C[C@H](O[C@H]4CC[C@@]5(C)[C@H](CC[C@@H]6[C@@H]5C[C@@H](O)[C@]5(C)[C@@H](C7=CC(=O)OC7)CC[C@]65O)C4)O[C@@H]3C)O[C@@H]2C)O[C@H](C)[C@H]1O[C@@H]1O[C@H](CO)[C@@H](O)[C@H](O)[C@H]1O	–	0.164 µM (active)
Cc1ccccc1-n1c(C)nc2ccccc2c1=O	-2.74% (inactive) and -4.4% (inactive)	–
Cc1cc(C)cc(C(=O)OC2C[C@H]3CC[C@@H](C2)N3C)c1 (some centres undefined)	-7.52% (inactive)	–
Oc1ccc2c3c1O[C@H]1[C@@H](O)CC[C@@]4(O)[C@@H](C2)N(CC2CCC2)CC[C@]314	4.11% (inactive)	–
Cc1ccccc1-n1c(CF)nc2ccc(N)cc2c1=O	-0.0685% (inactive)	–
CCC/C=C/C=C/C(=O)O[C@H]1/C(=C/C(=O)OC)C[C@H]2C[C@H]([C@@H](C)O)OC(=O)C[C@H](O)C[C@@H]3C[C@H](OC(C)=O)C(C)(C)[C@](O)(C[C@@H]4C/C(=C/C(=O)OC)C[C@H](/C=C/C(C)(C)[C@]1(O)O2)O4)O3	0.184% (inactive)	–
CC(=O)O[C@H]1CC[C@@]2(C)C(=CC[C@@H]3[C@@H]2CC[C@]2(C)C(=O)CC[C@@H]32)C1	-3.08% (inactive)	–
CN1[C@H]2CC[C@@H]1[C@@H](C(=O)O)[C@@H](OC(=O)c1ccccc1)C2	17.1% (inactive) and -20.4% (inactive)	–
OC[C@@H](O)[C@H]1O[C@@H]2O[C@H](C(Cl)(Cl)Cl)O[C@@H]2[C@H]1O	3.48% (inactive)	–
CCCCCc1cc(O)c2c(c1)OC(C)(C)[C@@H]1CCC(C)=C[C@@H]21	-12.3% (inactive)	–
COc1ccc2c3c1O[C@H]1[C@@H](O)C=C[C@H]4[C@@H](C2)NCC[C@@]341	2.68% (inactive) and -3.7% (inactive)	–
[2H]C([2H])([2H])[C@H](N)Cc1ccccc1	2.04% (inactive)	–
CN[C@H]1C[C@@H](N)[C@H](O)[C@@H](O[C@@H]2O[C@H](CO)[C@H](O)[C@@H]3OC4(O[C@H]23)O[C@H](C(N)CO)[C@H](O)[C@H](O)[C@H]4O)[C@@H]1O (some centres undefined)	-7% (inactive) and 5.21% (inactive)	–
C[C@]12CC[C@H]3[C@@H](CCC4=C(O)C(=O)CC[C@@H]43)[C@@H]1CC[C@@H]2OC(=O)CCC1CCCC1	-5.37% (inactive)	–
[H+].[H+].[Hg+2].[O-]B([O-])[O-].[c-]1ccccc1	–	8.2 µM (active)
CC(C)CCC(=O)O[C@H]1CC[C@H]2[C@@H]3CCC4=CC(=O)CC[C@]4(C)[C@H]3CC[C@]12C	19.3% (inactive)	–
NCC[C@H](O)C(=O)N[C@@H]1C[C@H](N)[C@@H](O[C@H]2O[C@H](CN)[C@@H](O)[C@H](O)[C@H]2N)[C@H](O[C@@H]2O[C@H](CO)[C@@H](O)[C@H]2O)[C@H]1O	11% (inactive)	–

Compound	max response	Potency
C[C@]12CC[C@H]3[C@@H](CCC4=C(Cl)C(=O)CC[C@@]43C)[C@@H]1CC[C@@H]2O	3.69% (inactive)	–
CN(C)[C@H](Cc1ccccc1)c1ccccc1	1.61% (inactive)	–
CCNCC(O)c1cccc(O)c1 (centres undefined)	6.6% (inactive)	–
COc1ccc(OC)c([C@@H](O)[C@H](C)N)c1	-0.699% (inactive)	–
CCN(CC)C(=O)N[C@H]1C[C@@H]2c3cccc4[nH]cc(c34)C[C@H]2N(C)C1	-7.12% (inactive)	–
CN(C)CCCCCCN(C)C (tested in a mixture with another compound)	0.743% (inactive)	–
O=C1C[C@@H]2OCC=C3CN4CC[C@]56c7ccccc7N1[C@H]5[C@H]2[C@H]3C[C@H]46 (tested in a mixture with another compound)	0.545% (inactive) and 11.6% (inactive)	–
CC[C@H]1[C@@H]2C[C@H]3[C@@H]4N(C)c5ccccc5[C@]45C[C@@H](C2[C@H]5O)N3[C@@H]1O (some centres undefined)	-5.46% (inactive)	–
CCC(=O)O[C@]1(c2ccccc2)CCN(C)C[C@H]1C	-2.12% (inactive)	–
OC[C@@H](O)[C@H]1O[C@@H]2O[C@@H](C(Cl)(Cl)Cl)O[C@@H]2[C@H]1O	1.39% (inactive)	–
CC(=O)OCC(=O)[C@H]1CC[C@H]2[C@@H]3CC[C@H]4C[C@H](O)CC[C@]4(C)[C@H]3C(=O)C[C@]12C	2.82% (inactive)	–
C=C[C@H]1CN2CC[C@H]1C[C@H]2[C@H](OC(=O)OCC)c1ccnc2ccc(OC)cc12	4.99% (inactive)	–
CCCCCCC(=O)O[C@H]1CC[C@H]2[C@@H]3CC[C@H]4CC(=O)C=C(C)[C@]4(C)[C@H]3CC[C@]12C	-2.21% (inactive)	–
C[C@]12C=CC(=O)C=C1CC[C@@H]1[C@@H]2CC[C@]2(C)OC(=O)CC[C@@H]12	5.64% (inactive)	–
C[C@]12CC[C@H](O)C[C@H]1CC[C@@H]1[C@@H]2CC[C@]2(C)[C@@H](c3ccc(=O)oc3)C[C@H]3O[C@]132	–	1.84 µM (active)
C[C@@H](Cc1ccccc1)N(C)C	9.66% (inactive)	–
CC(=O)[C@H]1CC[C@H]2[C@@H]3CC[C@@H]4C[C@H](O)CC[C@]4(C)[C@H]3CC[C@]12C	4.77% (inactive)	–
[S]=[Sb](=[S])[S][Sb](=[S])=[S]	2.26% (inactive)	–
CCN(CC)CCO[C@H]1CC[C@@]2(C)C(=CC[C@@H]3[C@@H]2CC[C@]2(C)C(=O)CC[C@@H]32)C1	-11.5% (inactive)	–
